ALOX15 inhib: blocks human 15-lipoxygenase activity; P16050; purified 15hLO-1, xylenol orange hydroperoxide absorbance; Potency, µM (top dose mostly 57.1 µM), inactives show top-dose activity change, negative = inhibition, usual class: inhibitors; 1.4% of 74,000 active; AID 887; also: % is scaled to controls: 0 for no effect and ±100 for the full control effect; nearly all actives have a fitted effect of over 55% in size
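Compounds were preincubated 15 min at room temperature with 40 nM purified human enzyme (25 mM Hepes pH 7.5, 0.01% Triton X-100); 50 uM arachidonic acid reacted 6 min. Fe-xylenol orange detection, 30 min, absorbance ratio 573/405 nm.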
Tau filament bind: binds recombinant human tau filaments; recombinant tau filaments, thioflavin S fluorescence, 15 h; filaments grown with octadecylsulfate alongside compound; 2% of 71,000 active; P10636; Potency, µM (doses to about 57.1 µM), inactives show at the highest dose activity change, negative = inhibition;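 also: % is scaled to controls: 0 for no effect and ±100 for the full control effect; actives lower thioflavin S fluorescence by blocking filaments or displacing dye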
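Recombinant tau protein (human, 1 uM final) plus 30 uM ODS in HEPES pH 7.4 with NaCl, DTT and thioflavine S. Compound present from the start; fluorescence at 510 nm after 15 h, 37 C.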
USP2a inh: inhibitors of human ubiquitin-specific protease USP2a; O75604; USP2a enzymatic assay, qHTS inhibition; Potency, µM (top dose mostly 38.3 µM), for inactives: at the highest dose activity change, negative = inhibition, most hits filed as inhibitors; 0.1% of 60,000 active; AID 927; also: nearly all actives have a fitted effect of over 60% in size
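Coupled readout: USP2-cleaved Ub-PLA2 (20nM final) turns over NBD C6-HPC (20uM final), Ex 460nm/Em 535nm after 2.5 h, time-zero read flagging artifacts. Enzyme (20nM final, pH 8.0 Tris) given 30 min RT with compound first; NEM defines full inhibition.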
Bst PK mod: pyruvate kinase (B. stearothermophilus) modulation; purified pyruvate kinase, luminescence ATP production; ribose 5-phosphate activator present at AC10; Potency, µM; 1.2% of 51,000 active; in the data active = potency below about 11 µM; inconclusive = mostly about 12 µM to 25 µM;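 the screen sought inhibitors and activators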;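 also: scaled between full activation by ribose 5 phosphate and full inhibition by luteolin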
GBA mod: alters purified human glucocerebrosidase activity. P04062. purified enzyme, resorufin glucoside fluorescence (screen aimed at inhibitors), 20 min. Potency, µM. 1.1% of 48,000 active. AID 360; in the data active = potency below about 15 µM; inconclusive = mostly about 16 µM to 33 µM;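 also: the screen sought inhibitors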
Target sequence (P04062 whole entry, looked up): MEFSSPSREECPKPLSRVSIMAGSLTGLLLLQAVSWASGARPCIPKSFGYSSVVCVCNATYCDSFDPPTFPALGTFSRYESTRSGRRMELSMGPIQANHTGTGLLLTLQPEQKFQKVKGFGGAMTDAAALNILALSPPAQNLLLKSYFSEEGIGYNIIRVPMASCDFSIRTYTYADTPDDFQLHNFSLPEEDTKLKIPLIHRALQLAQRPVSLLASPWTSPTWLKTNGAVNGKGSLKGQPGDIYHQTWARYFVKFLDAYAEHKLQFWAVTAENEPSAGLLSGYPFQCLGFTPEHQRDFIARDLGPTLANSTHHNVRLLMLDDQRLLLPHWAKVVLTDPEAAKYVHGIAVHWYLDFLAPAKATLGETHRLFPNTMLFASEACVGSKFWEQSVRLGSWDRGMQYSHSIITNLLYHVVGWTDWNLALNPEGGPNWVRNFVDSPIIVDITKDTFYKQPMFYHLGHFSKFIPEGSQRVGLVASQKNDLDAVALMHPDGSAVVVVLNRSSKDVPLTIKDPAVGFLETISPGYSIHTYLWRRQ
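Wild-type enzyme at 0.2 nM final in 50mM citric acid/KH2PO4, 10mM sodium taurocholate, 0.01% tween-20, pH 5.9, with resorufin beta-D-glucopyranoside at 30 uM final. Compounds titrated, 20 min at RT, red fluorescence read; AC50 from titration.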
Hsp90 Hop PPI: changes Hsp90-Hop TPR2A binding signal, up or down; 0.44% of 71,000 active; AlphaScreen TPR2A-His6 binding biotin-Hsp90 C-terminal peptide; Potency, µM (highest dose often 57 µM), without a hit: top-dose activity change, negative = inhibition; AID 595; active = well fitted curve in either direction with a large enough effect; inconclusive = small, poorly fitted or top-dose-only effect, or another doubt; also: % is scaled to controls: 0 for no effect and ±100 for the full control effect
Numbers without * were called inactive; i = inactive; ? = inconclusive; . = no result given; ! = not confirmed by another sample; [ ] = dose if it differs, or a comment. A selection: hits, their analogues and other compounds. The true share with any hit is near 4.6%. Unless noted, calls follow the shape of the dose curve; as a rule, active = well fitted curve in the direction sought with a large enough effect; inconclusive = small, poorly fitted or top-dose-only effect, or another doubt; inactive = no such curve, though single readings can be large; an effect the other way counts as inactive or inconclusive. Potency is read from the fitted curve at half-maximal effect.

SMILES | ALOX15 inhib | Tau filament bind | USP2a inh | Bst PK mod | GBA mod | Hsp90 Hop PPI
CCOC(=O)N1CCC(N2Cc3cccc(C(=O)Nc4ccc(OC)c(OC)c4)c3C2=O)CC1 | 7.0% | 25.9% | . | . | . | -4.6%
O=C1CCCC(O)=C1C(C#Cc1ccccc1)C1=C(O)CCCC1=O | 7.94µM* | -9.7% | 5.0% | >57 | >76.9 | 0.1%
Fc1ccc(-c2nnc(-c3ccc(Cl)cc3Cl)o2)cc1 | 1.9% | 132.3% | . | . | . | 14.9%
O=C(O)C(=Cc1ccnc2ccccc12)C(=O)O | -5.7%[11.4 µM] | 6.8%[11.4 µM] | . | . | . | -0.8%[11 µM]
COc1cccc2cc(C(=O)Nc3cccc(C)n3)c(=O)oc12 | 11.4% | -1.3% | 18.0% | . | >76.9 | -1.4%
CN1CCN(c2nc3nonc3nc2N2CCN(C)CC2)CC1 | ? | 2.1% | -5.4% | >57 | >76.9 | -1.9%
COc1ccc(N2CCN(c3oc(COc4ccccc4)nc3C#N)CC2)cc1 | -5.6% | ? | -7.6% | >57 | >76.9 | 12.6µM*
CCN(CC)c1nc2ccccc2nc1C(C#N)C(=O)NCCc1ccccc1 (stereo unspecified) | -4.2% | 443.7% | 8.7% | >57 | >76.9 | 8.8%
COC(=O)COc1nsnc1N1CCOCC1 | 7.4% | 5.3% | -1.5% | >57 | >76.9 | -6.8%
CC(=O)n1nc(-c2ccco2)nc1SCc1ccccc1 | 3.98µM* | 25.1µM* | . | . | . | -29.2%
O=C1Cc2c([nH]c3ccc(Br)cc23)-c2ccccc2N1 | -10.7%[25.6 µM] | 31.6µM*! | 22.3% | . | . | -1.1%
Nc1nc(-c2ccccc2)cc(N2CCCCC2)n1 | -20.5% | 25.1µM* | 47.4% | . | >76.9 | -8.3%
Cc1cc(C)n(-c2ccc(C(=O)Nc3sccc3C(N)=O)cc2)n1 | -8.2% | -23.5% | -7.0% | i | 14.9* | -2.5%
CCOc1ccccc1N1CC(O)=C(c2nc3ccccc3s2)C1=N | -1.2% | ? | 28.5% | >57 | i | -10.3%
CCC(C)c1ccc2oc(-c3ccc(NC(=O)c4ncn[nH]4)cc3)nc2c1 (stereo unspecified) | 12.1% | 442.2% | 24.5% | >57 | >76.9 | ?
C=CCN1C(=O)CS/C1=C(\C#N)S(=O)(=O)c1ccc(C)cc1 | -18.4% | 15.8µM* | 16.6% | >57 | >76.9 | ?
CC(C)(C(=O)O)c1ccc(C(O)CCCN2CCC(C(O)(c3ccccc3)c3ccccc3)CC2)cc1 (stereo unspecified) | 20µM*! | . | 5.6% | . | . | .
c1ccc(C2=Nn3c(nnc3-c3cc(-c4ccccc4)n[nH]3)SC2)cc1 | ? | 209.5% | 24.8% | >11.4 | 8.53* | -6.3%
N/C(CSc1nc(-c2ccccc2)c(-c2ccccc2)o1)=N\O | 12.6µM* | -0.3% | 12.5% | . | . | -9.6%
CCCc1ccc(Oc2c(-c3ccc(O)c(C)c3O)n[nH]c2C)cc1 | ? | ? | 15.8µM* | . | . | -12.7%
CCN(CC)CC[n+]1ccc2c(C)c3[nH]c4ccc(O)cc4c3c(C)c2c1 | ? | 3.98µM* | . | . | . | ?
Cc1cccc(N(C)S(=O)(=O)c2ccc3[nH]cc(C(=O)N4CCOCC4)c(=O)c3c2)c1 | 0.8% | 1.1% | 9.0% | >57 | >76.9 | -5.4%
COC(=O)c1ccccc1NC(=O)c1ccc(COc2ccccc2)o1 | -3.5% | 43.9% | 0.0% | >57 | ? | ?
COC(=O)[C@@]1(Cc2ccc(F)cc2)[C@H]2c3cc(C(=O)N(C)C)n(Cc4ccsc4Br)c3C[C@H]2CN1C(=O)c1ccccc1 | . | 37.3% | . | . | . | -9.7%
CN1[C@@H]2CC(OC(=O)[C@@H](CO)c3ccccc3)C[C@H]1[C@H]1O[C@H]12 (stereo partly specified) | 9.3% | -2.5% | 0.5% | . | . | 0.0%
SMILES | ALOX15 inhib | Tau filament bind | USP2a inh | Bst PK mod | GBA mod | Hsp90 Hop PPI
O=C1c2ccccc2C(Nc2ccc3c(c2)OCCO3)N1c1ccc(Cl)cn1 (stereo unspecified) | -16.7% | 41.1% | . | . | . | -24.6%
CN(C)c1cccc(OC2C=CC(C#Cc3ccccc3)OC2CO)c1 (stereo unspecified) | -0.9%[11.4 µM] | . | . | . | . | .
COc1ccc(OC)c(Nc2nc(-c3sc(C)nc3C)cs2)c1 | -13.1% | -20.6% | 18.9% | . | . | ?
Cc1ccnc(NS(=O)(=O)c2ccc(NC(=O)Cc3cccs3)cc2)n1 | -3.1%[11.4 µM] | -19.8%[11.4 µM] | 20.7%[7.66 µM] | . | . | -6.0%[11 µM]
O=S(=O)(Nc1cc(Cl)ccc1N1CCCCC1)c1cccs1 | -10.3% | -18.0% | 26.1% | >57 | 15.4* | 15.9%
O=C(COc1ccc(Br)cc1CO)Nc1ccc(F)cc1 | -18.5% | -0.9% | 0.9% | . | >76.9 | -1.5%
N#Cc1cc2c(=O)n3ccccc3nc2n(Cc2cccnc2)c1=N | 1.6% | 39.8% | 5.9% | >57 | >76.9 | -3.7%
CCOC(=O)c1cc2c(=O)n3cccc(C)c3nc2n(CCc2ccccc2)c1=N | . | . | . | >25.6 | . | .
CCOC(=O)CC1=C(C(=O)OCC)C(c2cc(OC)c(OC)cc2OC)C(C#N)=C(N)O1 (stereo unspecified) | . | . | . | >25.6 | . | .
CCN(CCCNC(=O)C1CCN(S(=O)(=O)c2cccc3nonc23)CC1)Cc1ccccc1 | -6.7% | 20µM* | 5.0% | >57 | >76.9 | -6.8%
O=C(O)c1ccccc1NS(=O)(=O)c1cccc2cccnc12 | -0.9% | -5.3% | 4.9% | 9.09* | >76.9 | -1.2%
CN(C)c1ccc(NC(=O)Nc2cccc(Cl)c2)cc1 | -13.9% | 5.01µM* | 3.0% | . | >76.9 | -29.0%
COc1ccc2[nH]c(=O)c(CN(Cc3ccccc3OC)Cc3nnnn3CC3CCCO3)cc2c1 (stereo unspecified) | 20µM* | 96.5% | 197.3% | >57 | >76.9 | -3.1%
CCOCCCn1c(=N)c(C(=O)NCc2ccc3c(c2)OCO3)cc2c(=O)n3ccccc3nc21 | 4.8% | 5.01µM* | 17.1% | >57 | >76.9 | -3.9%
O=C(CCN1CCC(c2ccccc2)C1)c1cccs1 (stereo unspecified) | -10.4% | -9.1% | -2.0% | >57 | >76.9 | -0.6%
COc1ccc(NC(=O)Cc2cccs2)c(OC)c1 | -29.9%[11.4 µM] | 3.16µM* | ? | . | . | -7.3%[11 µM]
Cc1ccc(-n2nc(C)c(C3C(C#N)=C(N)OC4=C3C(=O)CC(C)(C)C4)c2Cl)cc1 (stereo unspecified) | ? | 20.7% | -6.7% | >57 | 4.79* | 0.2%
Cc1ccc(S(=O)(=O)N=C2SCCCS2)cc1 | -5.3% | 1.6% | -6.4% | . | . | 1.4%
Cc1cc(C)nc(N2CCCC(C(=O)NCCc3ccccc3F)C2)n1 (stereo unspecified) | 0.8% | 1.7% | 5.9% | 3.16* | >76.9 | -6.0%
CN1C(=O)CC(n2c(CO)nc3ccccc32)C1=O (stereo unspecified) | 13.9% | 5.4% | -12.2% | >57 | >76.9 | -6.3%
Cc1cccc2c(=O)c(C(=O)N3CCCCCC3)c[nH]c12 | 0.4% | 4.9% | -14.0% | >57 | 6.46* | -0.1%
OC1CN=C2CCCc3c2n(c2ccc(Cl)cc32)C1 (stereo unspecified) | ? | 7.94µM* | 34.2% | . | . | -13.6%
CC(=O)N1CCC2(CC1)CCN(c1ccc(-c3ccccc3)cc1)CC2 | -23.2% | 12.6µM* | 167.1% | . | . | ?

Assay outcomes: PubChem, National Center for Advancing Translational Sciences (NCATS)
